# Laboratory results from article PMC7862700, “An all-to-all approach to the identification of sequence-specific readers for epigenetic DNA modifications on cytosine”.
# Experiments:
# Assay in all cases: DAPPL (digital affinity profiling via proximity ligation, sequencing); 10 mM Tris-HCl pH 7.5, 50 mM NaCl, 1 mM DTT, 4% glycerol, room temperature, 30 min; GST-TFs on glutathione beads, 16-mer random dsDNA library, 0.1% formaldehyde crosslink after washing; high values mean tight binding
# Settings in all cases: protein: recombinant; tags: N-terminal GST; dsDNA, one strand shown
# ERF = target: T1, ERF (Homo sapiens, UniProt P50548 1-548)
# T1 sequence: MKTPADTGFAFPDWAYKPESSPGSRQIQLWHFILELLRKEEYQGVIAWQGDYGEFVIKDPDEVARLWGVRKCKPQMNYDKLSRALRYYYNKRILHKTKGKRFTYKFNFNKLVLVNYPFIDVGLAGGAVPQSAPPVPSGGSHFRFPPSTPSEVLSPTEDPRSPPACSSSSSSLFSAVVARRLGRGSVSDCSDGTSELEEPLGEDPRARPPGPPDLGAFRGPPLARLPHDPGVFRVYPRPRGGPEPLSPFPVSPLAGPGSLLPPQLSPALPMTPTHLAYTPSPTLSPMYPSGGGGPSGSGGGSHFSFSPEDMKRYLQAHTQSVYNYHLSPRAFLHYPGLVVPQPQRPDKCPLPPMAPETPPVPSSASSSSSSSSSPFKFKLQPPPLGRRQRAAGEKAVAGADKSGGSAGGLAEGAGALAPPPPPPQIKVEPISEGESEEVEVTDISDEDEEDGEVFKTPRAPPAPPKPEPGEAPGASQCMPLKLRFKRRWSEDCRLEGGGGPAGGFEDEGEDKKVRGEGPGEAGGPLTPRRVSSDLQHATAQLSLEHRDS
# Method in brief: (§1)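 A tag-only sample was pooled with DNA-barcoded human transcription factors that had been expressed in yeast as GST fusions and captured on glutathione beads. The pools were incubated for 30 min at room temperature with 200 nmole of a random double-stranded 16-mer DNA library in Tris/NaCl/DTT/glycerol buffer, then washed, crosslinked with 0.1% formaldehyde, proximity-ligated (BsaI/T4 ligase, 1 h, 37 °C), PCR-amplified and sequenced on an Illumina NextSeq500. Binding signal is each hexamer's read frequency for a factor divided by its frequency for the tag-only sample.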
# ETV3L = target: T2, ETV3L (Homo sapiens, UniProt Q6ZN32 1-361)
# T2 sequence: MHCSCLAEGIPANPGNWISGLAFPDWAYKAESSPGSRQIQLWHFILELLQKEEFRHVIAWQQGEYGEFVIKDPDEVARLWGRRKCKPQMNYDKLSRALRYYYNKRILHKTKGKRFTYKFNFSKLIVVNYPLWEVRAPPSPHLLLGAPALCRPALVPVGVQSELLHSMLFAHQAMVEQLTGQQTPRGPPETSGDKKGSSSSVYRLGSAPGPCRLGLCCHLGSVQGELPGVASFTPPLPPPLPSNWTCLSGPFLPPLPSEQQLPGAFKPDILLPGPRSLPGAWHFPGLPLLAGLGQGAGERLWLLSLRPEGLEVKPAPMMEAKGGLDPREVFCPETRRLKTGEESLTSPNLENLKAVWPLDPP
# Method in brief: as §1
# ETS2 = target: T3, ETS2 (Homo sapiens, UniProt P15036 1-469)
# T3 sequence: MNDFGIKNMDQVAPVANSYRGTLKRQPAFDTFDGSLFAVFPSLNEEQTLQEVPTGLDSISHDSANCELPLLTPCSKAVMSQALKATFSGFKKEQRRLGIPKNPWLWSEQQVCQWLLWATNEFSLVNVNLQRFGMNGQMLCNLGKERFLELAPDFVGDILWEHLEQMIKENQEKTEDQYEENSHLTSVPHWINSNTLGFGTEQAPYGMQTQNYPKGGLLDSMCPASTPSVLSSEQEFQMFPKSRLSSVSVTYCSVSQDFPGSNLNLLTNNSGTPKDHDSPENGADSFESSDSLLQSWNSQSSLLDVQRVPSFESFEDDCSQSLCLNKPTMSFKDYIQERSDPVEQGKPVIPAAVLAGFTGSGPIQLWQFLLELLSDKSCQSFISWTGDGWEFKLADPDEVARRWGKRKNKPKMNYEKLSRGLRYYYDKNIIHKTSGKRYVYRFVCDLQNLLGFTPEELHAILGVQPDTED
# Method in brief: as §1
# SPDEF = target: T4, SPDEF (Homo sapiens, UniProt O95238 1-335)
# T4 sequence: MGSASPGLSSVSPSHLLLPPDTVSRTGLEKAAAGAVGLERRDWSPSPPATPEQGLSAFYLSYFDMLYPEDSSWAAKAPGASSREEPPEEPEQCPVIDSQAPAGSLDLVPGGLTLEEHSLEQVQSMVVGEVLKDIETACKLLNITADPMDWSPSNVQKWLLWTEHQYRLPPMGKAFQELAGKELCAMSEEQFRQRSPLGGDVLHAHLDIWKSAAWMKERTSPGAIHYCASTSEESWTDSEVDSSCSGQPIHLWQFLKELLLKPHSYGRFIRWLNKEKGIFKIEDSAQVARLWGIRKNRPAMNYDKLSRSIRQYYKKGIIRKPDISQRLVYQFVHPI
# Method in brief: as §1
# ETV7 = target: T5, ETV7 (Homo sapiens, UniProt Q9Y603 1-341)
# T5 sequence: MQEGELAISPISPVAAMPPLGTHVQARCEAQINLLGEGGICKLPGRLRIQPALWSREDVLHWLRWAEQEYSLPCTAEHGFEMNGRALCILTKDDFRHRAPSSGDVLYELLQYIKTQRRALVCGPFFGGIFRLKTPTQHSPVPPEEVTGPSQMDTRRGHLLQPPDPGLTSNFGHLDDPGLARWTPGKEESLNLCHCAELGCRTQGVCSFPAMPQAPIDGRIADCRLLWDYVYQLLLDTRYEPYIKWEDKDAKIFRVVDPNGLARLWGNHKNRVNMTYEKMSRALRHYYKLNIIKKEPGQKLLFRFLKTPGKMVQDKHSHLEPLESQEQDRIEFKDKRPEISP
# Method in brief: as §1
# ELF5 = target: T6, ELF5 (Homo sapiens, UniProt Q9UKW6-2 1-255)
# T6 sequence: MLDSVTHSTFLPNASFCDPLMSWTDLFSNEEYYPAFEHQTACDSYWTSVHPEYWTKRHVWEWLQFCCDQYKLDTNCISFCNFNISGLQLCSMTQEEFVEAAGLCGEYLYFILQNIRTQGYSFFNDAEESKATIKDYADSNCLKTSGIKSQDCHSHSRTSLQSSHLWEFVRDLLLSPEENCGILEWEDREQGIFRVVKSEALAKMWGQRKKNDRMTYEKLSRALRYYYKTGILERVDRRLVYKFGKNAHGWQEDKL
# Method in brief: as §1
# ETV3 = target: T7, ETV3 (Homo sapiens, UniProt P41162-2 1-143)
# T7 sequence: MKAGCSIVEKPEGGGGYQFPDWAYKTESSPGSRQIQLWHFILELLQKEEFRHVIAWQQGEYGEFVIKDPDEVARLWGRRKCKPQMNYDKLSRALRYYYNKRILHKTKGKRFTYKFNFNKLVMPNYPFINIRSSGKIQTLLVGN
# Method in brief: as §1
# ETV6 = ETV6 (Homo sapiens, UniProt P41212 1-452)
# Chain of ETV6 (P41212 whole entry): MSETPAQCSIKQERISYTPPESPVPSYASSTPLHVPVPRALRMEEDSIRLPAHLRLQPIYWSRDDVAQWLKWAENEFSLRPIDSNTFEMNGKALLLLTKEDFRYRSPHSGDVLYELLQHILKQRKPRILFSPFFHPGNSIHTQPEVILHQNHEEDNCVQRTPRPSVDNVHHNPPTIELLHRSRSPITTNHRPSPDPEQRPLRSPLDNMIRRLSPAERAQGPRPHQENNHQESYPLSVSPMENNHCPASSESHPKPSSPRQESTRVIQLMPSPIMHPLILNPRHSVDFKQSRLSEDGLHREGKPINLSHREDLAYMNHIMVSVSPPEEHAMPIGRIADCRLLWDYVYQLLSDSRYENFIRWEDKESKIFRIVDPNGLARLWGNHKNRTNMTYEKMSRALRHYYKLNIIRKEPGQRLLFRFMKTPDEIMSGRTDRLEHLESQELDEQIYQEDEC
# Method in brief: as §1
Sequence,binding signal (ERF),binding signal (ETV3L),binding signal (ETS2),binding signal (SPDEF),binding signal (ETV7),binding signal (ELF5),binding signal (ETV3),binding signal (ETV6)
GTCTTT,"1.27 fold enrichment (6-mer frequency, TF over GST control)","1.27 fold enrichment (6-mer frequency, TF over GST control)","1.26 fold enrichment (6-mer frequency, TF over GST control)","1.17 fold enrichment (6-mer frequency, TF over GST control)","1.28 fold enrichment (6-mer frequency, TF over GST control)","1.31 fold enrichment (6-mer frequency, TF over GST control)","1.26 fold enrichment (6-mer frequency, TF over GST control)","1.24 fold enrichment (6-mer frequency, TF over GST control)"
AATCCT,"1.21 fold enrichment (6-mer frequency, TF over GST control)","1.24 fold enrichment (6-mer frequency, TF over GST control)","1.32 fold enrichment (6-mer frequency, TF over GST control)","1.45 fold enrichment (6-mer frequency, TF over GST control)","1.41 fold enrichment (6-mer frequency, TF over GST control)","1.61 fold enrichment (6-mer frequency, TF over GST control)","1.37 fold enrichment (6-mer frequency, TF over GST control)","1.29 fold enrichment (6-mer frequency, TF over GST control)"
CATTCC,"1.22 fold enrichment (6-mer frequency, TF over GST control)","1.28 fold enrichment (6-mer frequency, TF over GST control)","1.28 fold enrichment (6-mer frequency, TF over GST control)","1.29 fold enrichment (6-mer frequency, TF over GST control)","1.19 fold enrichment (6-mer frequency, TF over GST control)","1.28 fold enrichment (6-mer frequency, TF over GST control)","1.27 fold enrichment (6-mer frequency, TF over GST control)","1.3 fold enrichment (6-mer frequency, TF over GST control)"
AATGCT,"1.16 fold enrichment (6-mer frequency, TF over GST control)","1.15 fold enrichment (6-mer frequency, TF over GST control)","1.2 fold enrichment (6-mer frequency, TF over GST control)","1.11 fold enrichment (6-mer frequency, TF over GST control)","1.1 fold enrichment (6-mer frequency, TF over GST control)","1.24 fold enrichment (6-mer frequency, TF over GST control)","1.14 fold enrichment (6-mer frequency, TF over GST control)","1.32 fold enrichment (6-mer frequency, TF over GST control)"
TAATCA,"1.09 fold enrichment (6-mer frequency, TF over GST control)","1.12 fold enrichment (6-mer frequency, TF over GST control)","1.14 fold enrichment (6-mer frequency, TF over GST control)","1.11 fold enrichment (6-mer frequency, TF over GST control)","1.1 fold enrichment (6-mer frequency, TF over GST control)","1.08 fold enrichment (6-mer frequency, TF over GST control)","1.15 fold enrichment (6-mer frequency, TF over GST control)","1.18 fold enrichment (6-mer frequency, TF over GST control)"
TACGAA,"1.28 fold enrichment (6-mer frequency, TF over GST control)","1.27 fold enrichment (6-mer frequency, TF over GST control)","1.18 fold enrichment (6-mer frequency, TF over GST control)","1.18 fold enrichment (6-mer frequency, TF over GST control)","1.31 fold enrichment (6-mer frequency, TF over GST control)","1.2 fold enrichment (6-mer frequency, TF over GST control)","1.19 fold enrichment (6-mer frequency, TF over GST control)","1.18 fold enrichment (6-mer frequency, TF over GST control)"
AATGTT,"1.61 fold enrichment (6-mer frequency, TF over GST control)","1.56 fold enrichment (6-mer frequency, TF over GST control)","1.56 fold enrichment (6-mer frequency, TF over GST control)","1.44 fold enrichment (6-mer frequency, TF over GST control)","1.68 fold enrichment (6-mer frequency, TF over GST control)","1.62 fold enrichment (6-mer frequency, TF over GST control)","1.61 fold enrichment (6-mer frequency, TF over GST control)","1.63 fold enrichment (6-mer frequency, TF over GST control)"
CGCCTT,"1.35 fold enrichment (6-mer frequency, TF over GST control)","1.29 fold enrichment (6-mer frequency, TF over GST control)","1.3 fold enrichment (6-mer frequency, TF over GST control)","1.3 fold enrichment (6-mer frequency, TF over GST control)","1.34 fold enrichment (6-mer frequency, TF over GST control)","1.52 fold enrichment (6-mer frequency, TF over GST control)","1.45 fold enrichment (6-mer frequency, TF over GST control)","1.52 fold enrichment (6-mer frequency, TF over GST control)"
AATGGT,"1.38 fold enrichment (6-mer frequency, TF over GST control)","1.33 fold enrichment (6-mer frequency, TF over GST control)","1.33 fold enrichment (6-mer frequency, TF over GST control)","1.27 fold enrichment (6-mer frequency, TF over GST control)","1.41 fold enrichment (6-mer frequency, TF over GST control)","1.43 fold enrichment (6-mer frequency, TF over GST control)","1.4 fold enrichment (6-mer frequency, TF over GST control)","1.39 fold enrichment (6-mer frequency, TF over GST control)"
